Sampled rows, rich in hits. Any-hit rate of the full collection: about 10%.
HP1b binding inh – inhibitors of HP1-beta chromodomain binding to methylated histone tails | P83916 | AID 540317 | actives 0.56% (n = 390,000) | AlphaScreen HP1-beta / biotin-H3K9me3 peptide binding | Potency, µM (top dose mostly 114 µM), for the others: top-dose activity change, negative = inhibition, most hits filed as inhibitors; note: nearly all actives have a fitted effect of over 70% in size
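Compound inhibition of the preformed complex between 50 nM HP1-beta and 50 nM biotinylated H3K9me3 peptide was read by AlphaScreen. Buffer was PBS pH 7.4 with 0.01% Tween-20. Incubations ran 30 min at room temperature, with 10 ug/mL donor/acceptor beads.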
BAZ2B inh – inhibitors of human BAZ2B bromodomain | AID 504333 | Potency, µM (titrated, usually from 114 µM), without a hit: top-dose activity change, negative = inhibition, most hits filed as inhibitors | actives 4.4% (n = 360,000) | Q9UIF8 | AlphaScreen BAZ2B-H3K14Ac peptide displacement; note: % is set by controls: 0 for no effect and ±100 for the full control effect; nearly all actives have a fitted effect of over 60% in size
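Compounds, titrated to a top concentration of 110 uM, were incubated 30 min at room temperature with preformed BAZ2B/acetyl-K14 H3 peptide complex (50 nM each). Proximity signal was measured by AlphaScreen after 20 min with beads.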
G9a block – G9a (human) methyltransferase inhibition; G9a H3K9 monomethylation, AlphaScreen, 2 h; Potency, µM (doses to about 102 µM), for inactives: top-dose activity, negative = inhibition, actives largely listed as inhibitors; Q96KQ7; actives 8.8% (n = 350,000); note: % is set by controls: 0 for no effect and ±100 for the full control effect; nearly all actives have a fitted effect of over 75% in size
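AlphaScreen detection with an anti-monomethyl H3K9 antibody quantified product after a 2 h room-temperature reaction containing 500 nM biotinylated H3K9 peptide, 20 µM SAM and 20 nM enzyme, which had been preincubated 15 min with compound.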
JMJD2A Tudor inh – JMJD2A Tudor domain (human) inhibition. AID 504339. actives 4.4% (n = 390,000). AlphaScreen JMJD2A-Tudor / H3K4me3 peptide binding. Potency, µM (highest dose often 114 µM), inactives show at the highest dose activity change, negative = inhibition, usual class: inhibitors; note: % is set by controls: 0 for no effect and ±100 for the full control effect; nearly all actives have a fitted effect of over 50% in size
Target sequence (O75164 whole entry, looked up, the tested form may be a part): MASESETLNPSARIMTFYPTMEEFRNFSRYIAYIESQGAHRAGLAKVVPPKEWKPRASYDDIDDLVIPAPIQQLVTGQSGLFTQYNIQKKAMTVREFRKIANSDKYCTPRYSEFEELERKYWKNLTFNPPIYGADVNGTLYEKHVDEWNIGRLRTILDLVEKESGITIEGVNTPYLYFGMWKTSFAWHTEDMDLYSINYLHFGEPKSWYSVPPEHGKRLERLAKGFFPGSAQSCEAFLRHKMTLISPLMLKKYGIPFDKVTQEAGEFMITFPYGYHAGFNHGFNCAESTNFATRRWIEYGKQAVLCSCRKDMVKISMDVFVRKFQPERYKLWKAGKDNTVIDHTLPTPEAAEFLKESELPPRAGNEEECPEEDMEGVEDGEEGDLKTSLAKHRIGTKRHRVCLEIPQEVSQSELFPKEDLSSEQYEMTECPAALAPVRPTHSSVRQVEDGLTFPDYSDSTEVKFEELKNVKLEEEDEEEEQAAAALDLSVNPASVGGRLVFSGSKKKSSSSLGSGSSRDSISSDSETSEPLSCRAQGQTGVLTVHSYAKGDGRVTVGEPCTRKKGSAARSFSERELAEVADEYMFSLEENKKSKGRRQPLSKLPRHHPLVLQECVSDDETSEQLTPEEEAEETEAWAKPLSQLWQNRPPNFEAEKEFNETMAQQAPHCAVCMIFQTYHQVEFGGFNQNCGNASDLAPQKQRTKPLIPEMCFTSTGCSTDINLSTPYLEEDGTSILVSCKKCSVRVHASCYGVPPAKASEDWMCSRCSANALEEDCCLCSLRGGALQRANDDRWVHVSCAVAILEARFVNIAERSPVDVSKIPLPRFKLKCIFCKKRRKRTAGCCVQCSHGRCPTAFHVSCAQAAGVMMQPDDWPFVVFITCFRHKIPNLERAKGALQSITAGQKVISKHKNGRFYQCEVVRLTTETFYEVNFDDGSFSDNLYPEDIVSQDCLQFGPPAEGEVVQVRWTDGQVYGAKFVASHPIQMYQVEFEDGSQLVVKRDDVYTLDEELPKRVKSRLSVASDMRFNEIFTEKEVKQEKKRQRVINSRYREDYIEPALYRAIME
GLS inhibitor – blocks human kidney-isoform glutaminase activity. GLS enzymatic activity, qHTS titration. Potency, µM (top dose mostly 45.5 µM), for inactives: top-dose activity change, negative = inhibition, usual class: inhibitors. actives 0.21% (n = 410,000); note: % is set by controls: 0 for no effect and ±100 for the full control effect
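Read-out is an Amplex red fluorescence increase coupled through glutamate oxidase and HRP, measured before and after 30 min room-temperature incubation. hKGA is in 45 mM KH2PO4 (pH 8.2) with 0.02% Tween-20; glutamine added as 1mM solution.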
L3MBTL1 block – inhibitors of human L3MBTL1 | Q9Y468 | AlphaScreen L3MBTL1–H3K9me1 peptide binding | Potency, µM (series often up to 57.1 µM), for the others: at the highest dose activity, negative = inhibition, actives largely listed as inhibitors | actives 0.66% (n = 230,000) | AID 485360; note: % is set by controls: 0 for no effect and ±100 for the full control effect; nearly all actives have a fitted effect of over 60% in size
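AlphaScreen proximity signal between nickel-chelate acceptor and streptavidin donor beads (final 10 ug/mL) reports binding of 50 nM L3MBTL1 to 75 nM biotin-H3 K9me1 peptide; complex incubated with compounds 30 min at room temperature; cefsulodin titration as control.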
Numbers without * were called inactive; ? = inconclusive; · = no result shown; ! = not confirmed by another sample; [ ] = remark or other dose. Calls come from the whole dose curve; as a rule, active = well fitted curve in the direction sought with a large enough effect; inconclusive = small, poorly fitted or top-dose-only effect, or another doubt; inactive = no such curve, though single readings can be large; an effect the other way counts as inactive or inconclusive. Potency is the fitted concentration of half-maximal effect.

SMILES	HP1b binding inh	BAZ2B inh	G9a block	JMJD2A Tudor inh	GLS inhibitor	L3MBTL1 block
COc1cccc(CCNC(=O)c2ccc(Cn3c(SCc4ccccc4)nc4cccnc43)cc2)c1	34.8%	-10.0%	?	-13.5%	0.1%	·
O=C(NNC1=C(C(=O)C(F)(F)F)CCC1)c1cccc(O)c1	16.3%	0.3%	1.1%[59 µM]	-19.8%	-0.6%	-5.1%
CNCCCC1Sc2ccccc2Oc2ccccc21 (stereo not given)	-34.2%	?	7.94µM*	8.91µM*	-16.0%	-24.7%
COc1ccccc1C(=O)NCc1nc2cccnc2n1Cc1ccc(F)cc1	25.5%[57 µM]	-0.1%	4.8%[59 µM]	-11.0%	-2.7%	·
COC(=O)c1ccc(N=Nc2ccccc2)cc1	?	12.6µM*	39.8µM*	?	-1.1%	?
N#Cc1c(-c2ccco2)cc(-c2cccnc2)nc1N	49.0%	?	35.5µM*	-15.0%	5.4%	-16.3%
Cc1ccc(-c2nnc(SCC(=O)NCc3ccccc3)o2)cc1	24.3%	6.7%	45.4%[59 µM]	-7.8%	-4.4%	·
O=C(O)CCCCCn1c(O)c(C=C2N=c3ccccc3=N2)sc1=S	-2.5%	50.1µM*	8.91µM*	-31.8%	8.9%	-5.5%
CCOC(=O)c1c(C)n(CCOc2ccccc2)c2ccc(O)cc12	9.8%	3.3%	3.98µM*	-11.2%	-24.8%	·
COc1cccc(NC(=O)c2oc3ccc(S(=O)(=O)N(C)C4CCCCC4)cc3c2C)c1	24.6%	-3.0%	-4.5%[59 µM]	-14.7%	3.6%	·
Cn1cc(-c2cc3n(n2)CCC(=O)N3CCCC(=O)NCc2ccc(F)cc2)c2ccccc21	21.2%[57 µM]	0.6%	-4.8%[59 µM]	1.3%	3.0%	·
COc1cc(C(=O)NCC(=O)N/N=C/c2ccc(-c3ccc([N+](=O)[O-])cc3)o2)cc(OC)c1OC	14.2%	-12.4%	44.7µM*	-13.4%	0.6%	·
C/C(=N\NC(=O)c1cccc(N/N=C(\C)c2ccccc2)c1)c1ccccc1	-6.5%	-24.4%	2.82µM*	-28.0%	?	-9.2%
CCOC(=O)c1cc(NC(=O)c2ccc(OC)cc2)c(=O)n2c1oc1ccc(Cl)cc12	41.8%	7.6%	6.1%[59 µM]	8.6%	-6.5%	·
CCOc1ccc(C(=O)Nc2ccccc2C(=O)OCc2cc(=O)n3nc(C4CC4)sc3n2)cc1	25.4%	-11.0%	1.0%[12.7 µM]	0.7%	1.5%	·
Cc1ccc(OCC(=O)Nc2ccc(C(N)=O)cc2)cc1	16.6%	-1.1%	13.2%	17.4%	-5.3%	·
CCOc1ccccc1N1CC(C(=O)N2CCc3ccccc32)CC1=O (stereo not given)	22.6%	-22.1%[57.1 µM]	64.9%[59 µM]	1.3%	5.9%	1.5%
C=CCn1c(C)cc(-c2csc(NCC)n2)c1C	?	39.8µM*	15.8µM*	50.1µM*	?	·
COc1ccc(Nc2nc(N)nc(CN3CCOCC3)n2)cc1	-4.9%	79.4µM*	-1.5%	50.1µM*	7.0%	-9.2%
COc1cc([N+](=O)[O-])cc(/C=N/NC(=O)c2ccc(C)nc2)c1O	15.6%	10µM*	20.6%[59 µM]	?	0.8%	?
CN(C(=S)NC(=O)C1CC1)c1ccc(O)cc1	-38.6%	-2.2%	?	89.1µM*	25.6%	8.5%
COc1ccccc1CNc1nc(=S)[nH]c2cc(OC)c(OC)cc12	37.2%	-10.4%	79.4µM*	-31.5%	-14.9%	·
CCOC(=O)/C(=C/C=C1\Sc2ccccc2N1CC)C(C)=O	6.8%	-32.2%	?	-33.3%	0.0%	-0.5%
Cc1cc(C)c(C)c(N=Nc2nc3ccccc3n2C)c1C	12.6µM*	7.94µM*	11.2µM*	11.2µM*	-12.1%	?
CCOC(=O)/C(C#N)=C/c1c(N2CCN(c3ccc(OC)cc3)CC2)nc2c(C)cccn2c1=O	?	8.91µM*	8.91µM*	?	-2.0%	·
SMILES	HP1b binding inh	BAZ2B inh	G9a block	JMJD2A Tudor inh	GLS inhibitor	L3MBTL1 block
NS(=O)(=O)c1ccc(N=Nc2c(=O)[nH]n3c(=O)c4c([nH]c23)CCCC4)cc1	-30.9%	28.2µM*	·	-35.9%	?	-0.7%
O=C(NCCc1nc2ccccc2n1CCO)C1CCCCC1	·	·	·	-11.3%	·	·
O=C(CNS(=O)(=O)c1ccc([N+](=O)[O-])cc1)N/N=C\c1ccc(O)cc1	25.5%	3.1%	-8.0%	-16.1%	19.0%	·
CC(c1ccc(F)cc1)n1cc(C(=O)NCc2ccccn2)nn1 (stereo not given)	60.3%	-0.6%	8.4%	-7.2%	-0.4%	14.0%
O=C(NCCCN1CCN(c2ccc(F)cc2)CC1)c1cnn(-c2ccc(F)cc2)c1-n1cccc1	11.0%	?	?	?	14.2%	·
CCC(Cc1ccccc1)NC(=O)/C=C/c1ccco1 (stereo not given)	5.1%	-5.4%	18.0%[0.501 µM]	-22.4%	37.7%	1.8%[2.29 µM]
CCc1cccc(C)c1NC(=O)C(CC)n1ncn2c(cc3cc(C)ccc32)c1=O (stereo not given)	49.1%	1.6%	13.5%[59 µM]	8.4%	-2.6%	·
O=C(O)CCCn1c(O)c(C=C2N=c3ccccc3=N2)sc1=S	22.7%	?	-107.3%[59 µM]	-34.5%	2.3%	·
CCOc1ccc(N2C(=O)CC(N3CCN(c4ccc(F)cc4)CC3)C2=O)cc1 (stereo not given)	55.2%	-20.9%	44.7µM*	-13.7%	1.6%	-2.4%
COc1ccc(Cn2nnc3c(=O)[nH]c(C(=O)NCCc4ccc(F)cc4)nc32)cc1OC	12.2%	-1.0%	-10.5%[59 µM]	79.4µM*	4.6%	2.7%
Cc1ccc(NC(=O)c2c(NC(=O)c3ccccc3Cl)sc3c2CCC3)cc1	30.4%	-0.5%	-1.0%[59 µM]	-11.8%	-1.0%	·
CCN1/C(=C/c2cc[n+](CCCS(=O)(=O)[O-])c3ccccc23)Sc2ccccc21	-8.3%	?	25.1µM*	-4.7%	-4.4%	-22.8%
CN(C)c1ccc(-c2cc(N(C)Cc3ccco3)ncn2)cc1	·	·	-48.4%[0.501 µM]	·	·	·
N#CC1=C(N)Oc2c(ccc3ccccc23)C1c1ccsc1 (stereo not given)	2.9%	-9.5%	44.7µM*	-24.7%	?	-3.2%
O=C(Nc1ccc(NC(=O)C2CC2)nc1)c1ccccn1	17.3%	?	31.6µM*	44.7µM*	8.4%	9.2%
Cc1c(C)c2c(OCC(=O)NCC(=O)NCC(=O)O)cc3c(c2oc1=O)CCC(C)(C)O3	17.1%	2.4%	18.5%	20µM*	?	·
COc1cc(NC(=O)CC(c2ccc(C)cc2)N2Cc3ccccc3C2=O)cc(OC)c1 (stereo not given)	43.9%	-22.9%	?	-7.6%	-4.6%	·
COc1ccc(CNc2oc(/C=C/c3cccc(OC)c3)nc2C#N)cc1	23.4%	-26.4%	-32.2%[59 µM]	-10.4%	-3.0%	·
CC1=NN(C(N)=S)C(=O)C1N=Nc1cccc2ccccc12 (stereo not given)	·	39.8µM*	·	·	·	-0.7%

Compound activity: PubChem BioAssay, National Center for Advancing Translational Sciences (NCATS)
